Source: PubChem BioAssay
Rows were chosen to be rich in hits. Some 3.5% of all compounds tested hit in one or more screens of this group.
UGM FP inh: M. tuberculosis UGM enzyme inhibitors, primary screen, biochemical, fluorescence polarization, single point; inhibition, % at 10 µM; UDP-galactopyranose mutase (Mycobacterium tuberculosis (strain ATCC 25618 / H37Rv)), …; 320,000 tested, 0.06% active; purified UGM, fluorescence polarization probe displacement; in the data active means inhibition above about 10%, passing the limit was not always enough
Target sequence (P9WIQ1 whole entry, looked up): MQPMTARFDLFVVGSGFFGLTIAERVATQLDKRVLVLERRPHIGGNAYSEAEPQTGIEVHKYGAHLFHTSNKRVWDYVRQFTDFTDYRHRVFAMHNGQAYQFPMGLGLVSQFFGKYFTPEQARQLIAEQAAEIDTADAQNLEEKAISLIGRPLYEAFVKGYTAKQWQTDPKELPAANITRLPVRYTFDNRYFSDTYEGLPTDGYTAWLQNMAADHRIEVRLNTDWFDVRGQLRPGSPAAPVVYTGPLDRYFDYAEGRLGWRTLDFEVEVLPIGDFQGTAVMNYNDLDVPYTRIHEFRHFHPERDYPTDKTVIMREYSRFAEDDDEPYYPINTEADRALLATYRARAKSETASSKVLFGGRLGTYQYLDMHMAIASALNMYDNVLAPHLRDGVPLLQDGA
FadD28 FP inh: inhibitors of FadD28 bisubstrate probe binding, primary screen, biochemical, fluorescence polarization, single point. Mycobacterium tuberculosis FadD28 fatty-acid-AMP ligase. 360,000 tested, 0.22% active. inhibition, % at 12.5 µM. AID 588549, 2011; in the data active means inhibition above about 8.5%, passing the limit was not always enough
Rv3671c protease: Rv3671c serine protease inhibitors, primary screen, biochemical, fluorescence polarization, M. tuberculosis H37Rv; P9WHR9; inhibition, % at 5.96 µM; 320,000 tested, 0.048% active; AID 2606, 2010; in the data active means inhibition above about 38%;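 further: extracellular domain of Rv3671c used as enzyme; 0% = enzyme with DMSO and 100% = no enzyme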
Mtb FBA inh: Mtb FBA enzyme inhibitors, primary screen, biochemical, fluorescence, strain H37Rv | Fructose-bisphosphate aldolase (Mycobacterium tuberculosis (strain ATCC 25618 / H37Rv)), … | purified M. tuberculosis FBA, fluorescence read-out | inhibition, % at 1 µM | 360,000 tested, 2.3% active;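 further: 0% = vehicle and 100% = reference inhibitor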
Mtb hypoxia inh: PubChem AID 1159583; M. tuberculosis hypoxia-regulated fluorescent reporter, fluorescence; fluorescence inhibition, % (test concentration not listed); 300,000 tested, 0.1% active; in the data active means fluorescence inhibition mostly above about 23%, no sharp cut-off; inactive means mostly below about 17%
GDH-TPI counter-1: GDH-TPI coupling enzyme inhibitors, primary screen, artefact control for M. tuberculosis FBA inhibitor project, biochemical, absorbance, full deck | GDH-TPI coupled enzyme counterscreen, NADH absorbance | inhibition, % at 4.8 µM | 360,000 tested, 1.2% active | AID 588335, 2011; in the data active means inhibition above about 30%;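 further: 0% = DMSO wells and 100% = wells lacking the enzyme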
Mtb FBA inh conf: M. tuberculosis aldolase blockers, biochemical, fluorescence, strain H37Rv, confirmation; inhibition, % at 1 µM; 5,600 tested, 78% active; purified M. tuberculosis FBA, fluorescence read-out; AID 651616, 2012; shares compounds with Mtb FBA inh;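 further: 0% = vehicle wells and 100% = reference inhibitor wells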
GDH-TPI counter-2: GDH-TPI coupling enzyme inhibitors, artefact control for M. tuberculosis FBA inhibitor project, biochemical, fluorescence, high throughput. shares compounds with Mtb FBA inh. GDH-TPI coupled enzyme counterscreen. inhibition, % at 1 µM. 5,600 tested, 81% active; in the data active means inhibition above about 10%
An asterisk follows results filed as active. Unless noted, no stated cut-off is given here; in the data, active means inhibition above about 27%; inactive means the rest.

Results for CC(C)c1nc(C(N)=O)c2[nH]c(=O)n(-c3ccc(F)cc3)c2n1 ?
UGM FP inh: 0; FadD28 FP inh: -2; Rv3671c protease: -3; Mtb FBA inh: 32*; Mtb hypoxia inh: 5; GDH-TPI counter-1: 19; Mtb FBA inh conf: active; GDH-TPI counter-2: active

What do the screens show for `CS(=O)(=O)NN1C(=O)c2ccccc2NC1c1cccs1` (configuration not stated)?
UGM FP inh: 0; FadD28 FP inh: -1; Rv3671c protease: -4; Mtb FBA inh: 23; Mtb hypoxia inh: -3; GDH-TPI counter-1: 13

What do the screens show for `Cc1ccc(NC(=O)CN2C(=O)S/C(=C\c3cccn3-c3cccc(C(=O)O)c3)C2=O)cc1C`?
UGM FP inh: 1; FadD28 FP inh: -1; Rv3671c protease: -4; Mtb FBA inh: 0; GDH-TPI counter-1: -1

What do the screens show for `O=C(COC(=O)C1COc2ccccc2O1)c1ccc(F)cc1` (configuration not stated)?
FadD28 FP inh: 0; Mtb FBA inh: 2; GDH-TPI counter-1: 4

Results for Cn1c2ccccc2c2nnc(SCC(N)=O)nc21 ?
UGM FP inh: 0; FadD28 FP inh: -2; Rv3671c protease: 2; Mtb FBA inh: -1; Mtb hypoxia inh: 15; GDH-TPI counter-1: 14

Results for CC(C)(Oc1ccc(Cl)cc1)C(=O)NN=Cc1cn[nH]c1-c1ccccc1 ?
Mtb hypoxia inh: 6

How did Cc1cc2n(n1)C(c1ccc(N(C)C)cc1)Nc1ccccc1-2 (configuration not stated) do in these assays?
UGM FP inh: 2; FadD28 FP inh: -5; Rv3671c protease: 12; Mtb FBA inh: 33*; Mtb hypoxia inh: 1; GDH-TPI counter-1: 29; Mtb FBA inh conf: 98*; GDH-TPI counter-2: 82*

What do the screens show for `CCN(CC)CCN1C(=O)c2ccccc2NC1c1ccc(F)cc1` (configuration not stated)?
UGM FP inh: 1; FadD28 FP inh: 0; Rv3671c protease: 5; Mtb FBA inh: 45*; Mtb hypoxia inh: -2; GDH-TPI counter-1: 13; Mtb FBA inh conf: 129*; GDH-TPI counter-2: 117*

What do the screens show for `Cc1c(Cc2ccccc2)c(=O)oc2cc(OCC(=O)NCc3ccccn3)ccc12`?
UGM FP inh: 2; FadD28 FP inh: -2; Rv3671c protease: -9; Mtb FBA inh: 78*; Mtb hypoxia inh: 7; GDH-TPI counter-1: 13; Mtb FBA inh conf: 88*; GDH-TPI counter-2: 70*

Results for CCCc1nc2oc3c(NCCCN(C)C)ncnc3c2c2c1CCCC2 ?
UGM FP inh: 0; FadD28 FP inh: -9; Rv3671c protease: 0; Mtb FBA inh: 61*; Mtb hypoxia inh: 10; GDH-TPI counter-1: 10; Mtb FBA inh conf: active; GDH-TPI counter-2: active

How did C[C@H](NC(=O)c1cc2cc(Cl)ccc2n1C)C(=O)N1CCC(C(=O)O)CC1 do in these assays?
UGM FP inh: 1; FadD28 FP inh: 0; Mtb FBA inh: 3; Mtb hypoxia inh: 0; GDH-TPI counter-1: 5

What do the screens show for `COCCNc1oc(-c2ccc(F)cc2)nc1C#N`?
UGM FP inh: 1; FadD28 FP inh: -2; Rv3671c protease: 2; Mtb FBA inh: 107*; Mtb hypoxia inh: 6; GDH-TPI counter-1: 9; Mtb FBA inh conf: 8; GDH-TPI counter-2: -1

Results for Cc1cc(OC(C)C(=O)N[C@H](C(=O)O)c2ccccc2)c2c3c(c(=O)oc2c1)CCC3 (some centres not stated) ?
UGM FP inh: 0; FadD28 FP inh: -4; Rv3671c protease: 5; Mtb FBA inh: 108*; GDH-TPI counter-1: 3; Mtb FBA inh conf: 144*; GDH-TPI counter-2: 105*

How did Cc1cc(C)nc(SCc2ccc(C(=O)NN=Cc3ccco3)cc2)n1 do in these assays?
Mtb hypoxia inh: 15

What do the screens show for `COc1ccc(C(=O)c2ccc(OC)cc2OC)cc1`?
UGM FP inh: -1; FadD28 FP inh: 1; Rv3671c protease: -1; Mtb FBA inh: -2; GDH-TPI counter-1: 6

Results for O=C(NCCCSc1ccccc1)c1cc(Cl)ccc1O ?
UGM FP inh: 0; FadD28 FP inh: 0; Mtb FBA inh: 36*; Mtb hypoxia inh: 17; GDH-TPI counter-1: 9; Mtb FBA inh conf: 68*; GDH-TPI counter-2: 48*

What do the screens show for `CCOC(=O)c1ccccc1NC(=O)c1cccnc1`?
UGM FP inh: 0; FadD28 FP inh: 0; Rv3671c protease: 1; Mtb FBA inh: 7; Mtb hypoxia inh: 7; GDH-TPI counter-1: 4

What do the screens show for `O=C(NN=CC=Cc1ccccc1)c1cc2c(ccc3ccccc32)o1`?
Mtb hypoxia inh: 0

How did O=C(Nc1ccc2oc(-c3ccccc3F)nc2c1)c1ncn[nH]1 do in these assays?
UGM FP inh: 0; FadD28 FP inh: -3; Rv3671c protease: -7; Mtb FBA inh: 37*; GDH-TPI counter-1: 13; Mtb FBA inh conf: 158*; GDH-TPI counter-2: 143*

What do the screens show for `O=C(COc1nnc2ccccn12)N1CCN(S(=O)(=O)c2ccccc2)CC1`?
UGM FP inh: 4; FadD28 FP inh: -3; Rv3671c protease: -4; Mtb FBA inh: 35*; GDH-TPI counter-1: 2; Mtb FBA inh conf: -5; GDH-TPI counter-2: -3

What do the screens show for `CN(C)c1ccc([N+](=O)[O-])c([N+](=O)[O-])c1`?
FadD28 FP inh: -1; Mtb FBA inh: -17; Mtb hypoxia inh: 15; GDH-TPI counter-1: 16

How did COc1cccc(C=NNc2snc(SC)c2C#N)c1 do in these assays?
Mtb hypoxia inh: 1

Results for Cc1nn(C)c(C(=O)NN=Cc2ccc(-c3ccccc3)cc2)c1Cl ?
Mtb hypoxia inh: 9

How did O=C(COc1ccc2c(c1)oc(=O)c1ccccc12)NCCN1CCOCC1 do in these assays?
UGM FP inh: 4; FadD28 FP inh: -3; Rv3671c protease: 1; Mtb FBA inh: 91*; Mtb hypoxia inh: 12; GDH-TPI counter-1: 5; Mtb FBA inh conf: 128*; GDH-TPI counter-2: 105*

What do the screens show for `COC(=O)Cc1c(C)c2ccc(O)c(CN3CCCC(C)C3)c2oc1=O` (configuration not stated)?
UGM FP inh: 3; FadD28 FP inh: -3; Rv3671c protease: 1; Mtb hypoxia inh: 3; GDH-TPI counter-1: 10

What do the screens show for `CN(C)c1ccc(/C=N/NC(=O)c2ccccc2Cl)cc1`?
UGM FP inh: 2; FadD28 FP inh: 2; Rv3671c protease: 4; Mtb FBA inh: 2; GDH-TPI counter-1: 26

Results for C/C(C=NNC(=O)Cc1cccn1C)=C/c1ccco1 ?
Mtb hypoxia inh: 9
